Data: PubChem BioAssay (NCI)
This is part of a sample that, as a whole, favours compounds with a hit. Of some 83,000 tested, about 20% had one in any assay.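 The endpoint reported here, percent growth, reads 100 for growth as untreated, 0 for no net growth and -100 for all cells dead.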 Unmarked numbers belong to inactive results. Calls of active or inactive are those of the source. Rule for the calls: active = growth percent below 10; inactive = the rest.

Experiments:
Experiment in all cases: NCI-60 one-dose screen, 48 h (100 = growth as untreated, 0 = no growth, -100 = all killed)
Conditions in all cases: 10 µM unless noted
NCI-H23 lung = tested on: NCI-H23 lung
NCI-H226 lung = tested on: NCI-H226 lung
NCI-H322M lung = tested on: NCI-H322M lung
HOP-62 NSCLC = tested on: HOP-62 NSCLC
NCI-H460 lung = tested on: NCI-H460 lung
HOP-92 NSCLC = tested on: HOP-92 NSCLC
NCI-H522 lung = tested on: NCI-H522 lung
A549/ATCC NSCLC = tested on: A549/ATCC NSCLC
786-0 renal = tested on: 786-0 renal
COLO 205 colon = tested on: COLO 205 colon
DU-145 prostate = tested on: DU-145 prostate
K-562 leukemia = tested on: K-562 leukemia
MALME-3M melanoma = tested on: MALME-3M melanoma
MDA-MB-231 breast = tested on: MDA-MB-231 breast
RXF 393 renal = tested on: RXF 393 renal
SF-268 CNS = tested on: SF-268 CNS
SF-295 CNS = tested on: SF-295 CNS
SF-539 CNS = tested on: SF-539 CNS
UACC-257 melanoma = tested on: UACC-257 melanoma
M14 melanoma = tested on: M14 melanoma

Structure (SMILES)	growth (NCI-H23 lung)	growth (NCI-H226 lung)	growth (NCI-H322M lung)	growth (HOP-62 NSCLC) [%]	growth (NCI-H460 lung)	growth (HOP-92 NSCLC)	growth (NCI-H522 lung)	growth (A549/ATCC NSCLC)	growth (786-0 renal)	growth (COLO 205 colon)	growth (DU-145 prostate)	growth (K-562 leukemia)	growth (MALME-3M melanoma)	growth (MDA-MB-231 breast)	growth (RXF 393 renal)	growth (SF-268 CNS)	growth (SF-295 CNS)	growth (SF-539 CNS)	growth (UACC-257 melanoma)	growth (M14 melanoma)
CCCCCCCCCCCCCCCCCCOc1ccccc1CC(=O)NCC[N+]1(C)CCOCC1	67.8%	69.2%	65.2%	53	45.7%	-2.9% (active)	30.8%	55.6%	2.4% (active)	37.6%	65.5%	15.7%	58.9%	54.1%	-39.4% (active)	41.5%	62.8%	54.5%	99.4%	69.6%
COC(c1ccc2ccccc2c1)C(C)C(F)F (stereo not given)	95.7%	100%	99.6%		111%	107%	86.9%	96.8%	90.5%	112%	110%	97.1%	99.5%	111%	106%	100%	97.1%	95.2%	91.3%	99.1%
COc1ccc(C/C(C)=C(\c2ccc(O)cc2)c2ccc(OCCN3CCCC3)cc2)cc1	105%	113%	99.2%		113%	104%	97.5%	98%	100%	111%	104%	85.5%	94.1%	104%	136%	107%	102%	99.9%	99.1%	95.2%
C=CC1(C)C(O[Si](C)(C)C(C)(C)C)CC2C3OC(=O)NC31c1cccc3c1[C@H](C(=O)N3C)C2(C)C (stereo not given in full)	59.7%	66.7%	78.3%	85.5	44.7%	29.4%	44.1%	41.7%	73.6%	40.8%	76.2%	34%	64%	43.3%	68.6%	73.6%	46.9%	65.4%	33.1%	48.5%
O=c1nc(Nc2nc3ccccc3s2)[nH]c(=O)c2ccccc12	99.1%	92.8%	105%		103%	83.4%	96.8%	106%	96%	112%	106%	95.9%	99.7%	98.3%	98.1%	102%	99.3%	97.5%	107%	101%
O=C(/C=C/c1cccc(Cl)c1)c1cccc(OCCCCOc2cccc(C(=O)/C=C/c3cccc(Cl)c3)c2)c1	89.3%	99.7%	92.2%		98.7%	78.6%	88.7%	85.4%	98.8%	76%	97.4%	91.4%	96.8%	97.1%	89.9%	96.6%	103%	96.6%	89.7%	85.5%
Cn1cc(/C=C2/C(=O)Nc3ccccc32)c2ccccc21	73.4%	70.6%	91.5%		92.4%	87.4%	77.8%	86.2%	98.4%	91.7%	99.1%	96.7%	94.5%	109%	96.7%	84.5%	108%	80%	95.9%	92.3%
COc1ccccc1NC(=O)c1ccc(/C=C/C(=O)c2nccn2C)cc1	-35.7% (active)	24.6%	-93.4% (active)		-43.5% (active)	-24.3% (active)	-44.8% (active)	-0.305% (active)	-48.4% (active)	-53.1% (active)	-88.2% (active)	2.11% (active)	-19.9% (active)	-27% (active)	-71.1% (active)	-61.3% (active)	-87.8% (active)	-90.6% (active)	-2.34% (active)	-61.2% (active)
CC1=C(C(=O)n2c3ccccc3c3ccccc32)C(c2cccc([N+](=O)[O-])c2)C(C(=O)n2c3ccccc3c3ccccc32)=C(C)N1	91.9%	96.9%	98.4%	102	102%	93.8%	101%	102%	103%	108%	103%	95.8%	88.9%	85%	111%	89.3%	102%	98.6%	106%	100%
COc1cccc(/C=C/C(=O)c2cc3c(N)c(C(=O)Nc4cccc(Cl)c4C)sc3nc2C)c1	20.4%	-23.6% (active)	7.75% (active)		-23.5% (active)	20.3%	-69.7% (active)	3.76% (active)	-43.8% (active)	-27.1% (active)	4.37% (active)	11%	14.7%	-26.5% (active)	-71% (active)	10.1%	5.12% (active)	-36% (active)	57.4%	-28.4% (active)
NC(=O)c1c(NC(=O)c2ccc(Cl)cc2)sc2c1CCC(=O)C2	51.6%	97.8%	94%		100%	77.4%	7.79% (active)	98.5%	94.3%	75.9%	98.6%	13.9%	92.7%	86.3%	56.7%	47.5%	96.2%	43.2%	91.6%	51.5%
Cc1cc(F)ccc1S(=O)(=O)Nc1cc(-c2c(O)ccc3ccccc23)c(O)c2ccccc12	16.7%	47.3%	79%		16.3%	19.1%	-36.2% (active)	20.4%	76.2%	14.3%	41.7%	14.8%	15.3%	22.7%	27.1%	34.9%	41.8%	6.5% (active)	30.2%	18.2%
CC(C)c1ccc(C(=O)Nc2sc3cc(O)ccc3c2C#N)cc1	46.2%	58.2%	61.7%	41.1	23%	79.2%	54.2%	44.6%	31.2%	91.8%	50.5%	13.8%	39.2%	46.3%	45.2%	44.8%	22.2%	32.5%	51.3%	5.43% (active)
COc1cccc(/C=C/C(=O)c2cc3c(N)c(C(=O)Nc4ccccc4C)sc3nc2C)c1	70.4%	69.2%	80.5%		32.2%	74.1%	-7.9% (active)	62.9%	9.79% (active)	92.2%	8.15% (active)	12.9%	78.6%	52.8%	-10.2% (active)	28.9%	74%	50.9%	83.2%	47.5%
Cn1cc(-c2nonc2-c2c[nH]c3ccc(F)cc23)c2cc(Br)ccc21	52.7%	79.5%	44.9%	40.5	19.8%	76%	14.8%	35.9%	45.9%	54%	50.2%	7.64% (active)	61%	34.9%	74.2%	49.9%	36.5%	67.8%	63.3%	36.5%
